Source: PubChem
Hits are enriched below; roughly 2.6% of the tested compounds scored in any of these assays.
AmpC inh no det: blocks E. coli AmpC beta-lactamase in absence of detergent; P00811; AmpC nitrocefin hydrolysis, absorbance 480 nm, no detergent; Potency, µM (top dose mostly 28.7 µM); actives 1.8% (n = 71,000)
Target sequence (P00811 whole entry, looked up): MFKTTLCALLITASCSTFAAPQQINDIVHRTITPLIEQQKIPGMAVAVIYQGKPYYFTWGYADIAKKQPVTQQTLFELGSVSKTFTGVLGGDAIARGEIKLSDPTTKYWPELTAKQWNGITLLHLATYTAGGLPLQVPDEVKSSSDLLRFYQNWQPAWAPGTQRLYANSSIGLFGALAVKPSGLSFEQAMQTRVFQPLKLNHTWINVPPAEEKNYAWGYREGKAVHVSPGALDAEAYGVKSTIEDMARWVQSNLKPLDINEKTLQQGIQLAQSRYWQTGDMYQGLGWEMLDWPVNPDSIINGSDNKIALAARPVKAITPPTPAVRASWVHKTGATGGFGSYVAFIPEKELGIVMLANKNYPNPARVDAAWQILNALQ
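AmpC in 20 mM phosphate buffer pH 7.0 was preincubated 15 min at room temperature with compounds. Nitrocefin (800 uM stock) was then added and hydrolysis followed at 480 nm every 20 s for 4 min.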
AmpC det inh: AmpC beta-lactamase inhibition, detergent assay. P00811. purified AmpC, nitrocefin hydrolysis with detergent. Potency, µM (series often up to 28.7 µM). actives 0.09% (n = 71,000). AID 584; active means well fitted curve in the direction sought with a large enough effect; inconclusive means small, poorly fitted or top-dose-only effect
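E. coli AmpC (5.3 nM) in 20 mM phosphate pH 7.0 with 0.01% Triton X-100, preincubated 15 min RT with compound; nitrocefin (2 uL of 800 uM stock) hydrolysis followed by 480 nm absorbance every 20 s over 4 min.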
Prx2 Sm inh: inhibitors of Schistosoma mansoni peroxiredoxin 2 | AID 448 | actives 0.07% (n = 65,000) | Potency, µM | S. mansoni Prx2 activity coupled to TGR/GSH (TGR is thioredoxin glutathione reductase), NADPH fluorescence loss, qHTS
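Coupled assay in which S. mansoni TGR passes NADPH reducing equivalents via glutathione to Prx2, which reduces H2O2. Compounds were preincubated 15 min at room temperature with 25 nM TGR/50 nM Prx2 mix. Kinetic NADPH fluorescence loss (ex 365/em 450 nm) was monitored.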
Anthrax LT inh: anthrax lethal toxin internalization inhibition; Cells, anthrax lethal toxin internalization, FRET ratio (460/530); actives 0.67% (n = 70,000); Potency, µM (doses to about 40 µM), most hits filed as inhibitors; AID 912; further: nearly all actives have a fitted effect of over 50% in size
Each line names hits and unclear results; the compound was inactive in the other large screens; [ ] = another dose, or the depositor's remark. Unless noted, the call rests on the fitted dose curve.

C=CCn1c(COc2ccccc2)nnc1SCc1ccc(C#N)cc1	none (no result: Anthrax LT inh)
Cc1nc2ccc(S(=O)(=O)NC(C(=O)Nc3nccs3)C(C)C)cc2s1 (configuration not stated)	AmpC inh no det 4µM[single pt active]
CC1CCN(C(=O)CSc2nnc(Cc3cc(=O)[nH]c(=O)[nH]3)n2-c2ccc(Cl)cc2)CC1	AmpC inh no det 4µM[single pt active]
O=C(CSc1nnc(Cc2cc(=O)[nH]c(=O)[nH]2)n1-c1ccc(Cl)cc1)NC1CCCC1	AmpC inh no det 4µM[single pt active]
Cc1ccc(-c2nc(CS(=O)CC(=O)NCCN3CCCC3)c(C)o2)cc1 (configuration not stated)	AmpC inh no det 4µM[single pt active]
Cc1n[nH]c(C)c1S(=O)(=O)N(CC(=O)N1CCc2ccccc21)c1ccc(C(C)C)cc1	AmpC inh no det 4µM[single pt active]
Cc1ccccc1-c1ccc2ncnc(-n3ccnc3)c2c1	Anthrax LT inh 5µM
CN(C)S(=O)(=O)c1ccc(Oc2ccccc2)cc1	none (no result: Anthrax LT inh)
O=[As](O)(O)c1ccc(Cc2ccc([As](=O)(O)O)cc2)cc1	Prx2 Sm inh 0.169, Anthrax LT inh inconclusive
COc1cccc(C2CC(c3ccccc3OC)n3ncnc3N2)c1 (configuration not stated)	AmpC inh no det 4µM[single pt active]
COc1ccc(C(=O)Nc2ccc(Cl)cc2C(=O)NCc2ccco2)cc1OC	Anthrax LT inh 7.9µM (no result: Prx2 Sm inh)
CC(C)NC(=O)c1cc2c(-c3ccc(Cl)cc3)nn(C)c2s1	AmpC inh no det 0.79µM[single pt active]
C=C1CC[C@@H](O)C/C1=C/C=C1\CCC[C@]2(C)[C@@H]1CC[C@H]2[C@@H](C)CCCC(C)C	Anthrax LT inh inconclusive
Cc1ccc(C(=O)O[C@@H](C(=O)O)[C@@H](OC(=O)c2ccc(C)cc2)C(=O)O)cc1 (tested in a mixture with another compound)	none
CCCCC#CC1C=CC(Oc2cc(OC)c(OC)c(OC)c2)C(CO)O1 (configuration not stated)	none (no result: AmpC inh no det, AmpC det inh, Prx2 Sm inh)
C[C@H](Oc1ccccc1)C(=O)N[C@@H]1C(=O)N2[C@@H]1SC(C)(C)[C@@H]2C(=O)O	AmpC inh no det 0.25µM, AmpC det inh 0.63µM
CC1(C)Cc2c(sc3nc(SCC(=O)N4CCOCC4)nc(N)c23)CO1	Anthrax LT inh 7.94µM
CCNc1ncc2nc(-c3ccc(OC)cc3)c(=O)n(-c3ccc(OC)cc3)c2n1	Anthrax LT inh inconclusive
C[C@H](c1ccccc1)N1CCN([C@@H](C)c2ccccc2)CC1	none
CCN1CCCC1CNC(=O)c1cc2c(-c3cccc(OC)c3)nn(C)c2s1 (configuration not stated)	Anthrax LT inh 16µM
Clc1nc(Cl)nc(Cl)n1	none (no result: Prx2 Sm inh)
Cc1n[nH]c(C)c1S(=O)(=O)N1CCCC(C(=O)NC2CCCc3ccccc32)C1 (configuration not stated)	AmpC inh no det 4µM[single pt active]
CCCOc1nc2c(c(=O)n(C)c(=O)n2C)n1CCC	none
CC(=O)OC1=CC2=CC[C@H]3[C@H]4CCC(=O)[C@@]4(C)CC(=O)[C@]3(S)[C@]2(C)CC1	none
O=C(Cn1ncc2c(=O)oc3ccccc3c21)NCCN1CCN(c2ccccc2F)CC1	AmpC inh no det 3.98µM[single pt active]
CCCOc1cccc(C(=O)Nc2cccc(NC(=O)c3ccco3)c2)c1	Anthrax LT inh 5µM (no result: Prx2 Sm inh)
N#Cc1c(NC(=O)CSc2n[nH]c(Cc3ccccc3)n2)oc(-c2ccccc2)c1-c1ccccc1	AmpC inh no det 10µM, Anthrax LT inh inconclusive
C[C@@]12CC[C@H]3[C@@H](CCC4=CC(=O)CC[C@]43C)[C@H]1CCC2=O	none
Cc1cccc(NCc2nc(-c3ccccc3)no2)c1	AmpC inh no det 2.51µM[single pt active], Anthrax LT inh inconclusive
COc1ccc(C2=NOC(C(=O)Nc3cc(C)nn3-c3ccccc3)C2)cc1OC (configuration not stated)	AmpC inh no det 4µM[single pt active]
Cc1cc(/C=N/n2cnnc2)c(C)n1-c1cccc(Cl)c1	none (no result: Prx2 Sm inh)
CCN1CCCC1Cn1c(-c2ccccc2)nc2c(NCCOC)nc(C)nc21 (configuration not stated)	none (no result: Prx2 Sm inh)
C=C(C)[C@@H]1CN[C@H](C(=O)O)[C@H]1CC(=O)O	none
CCCCNC(=O)c1cc2c(-c3ccc(Cl)cc3)nn(C)c2s1	none (no result: Prx2 Sm inh)
CCOC(=O)OCC1OC(c2ccc(C(C)=O)cc2)C=CC1OC(=O)OCC (configuration not stated)	none (no result: AmpC inh no det, AmpC det inh, Prx2 Sm inh)
CC(C)=CCC/C(C)=C/COc1c2ccoc2cc2oc(=O)ccc12	AmpC inh no det 13µM, Anthrax LT inh inconclusive
COc1cccc(CNc2nc3ccccc3n2CCN2CCCCC2)c1	none
CCCCNC(=O)c1ccc(CS(=O)(=O)c2ccc(OC)cc2)o1	AmpC inh no det 4µM[single pt active]
NC(=S)SCCC(=O)O	none
CCCS(=O)(=O)c1nnnn1-c1cccc(OC)c1	Anthrax LT inh 3.2µM
COc1ccc(C(O)C(CN2CCOCC2)c2ccccc2)cc1F (configuration not stated)	none
Cc1nc2ccccc2c2oc(C(=O)NCCN3CCCCC3C)cc12 (configuration not stated)	Anthrax LT inh 7.9µM
CC[C@H](C)C(=O)O[C@@H]1CCC=C2C=C[C@H](C)[C@@H](CC[C@H]3C[C@@H](O)CC(=O)O3)[C@H]21	none
Cc1cc(N2CCN(C)CC2)nc2ccc(NC(=O)c3ccc(Br)o3)cc12	Anthrax LT inh 13µM
CC1=C2[C@@H]3OC(=O)[C@H](C)[C@H]3CC[C@@]2(C)C=CC1=O	none
Nc1nc(SCc2ccc([N+](=O)[O-])cc2)c2ncn([C@@H]3O[C@@H](CO)[C@@H](O)[C@H]3O)c2n1	Anthrax LT inh inconclusive
Cn1cccc1C(=O)Nc1nc(-c2ccccn2)cs1	none
NC(=O)c1cccc(S(=O)(=O)N2CC(c3ccccc3)CC2=O)c1 (configuration not stated)	AmpC inh no det 4µM[single pt active]
COc1ccc(C(=O)C(CN2CCOCC2)c2ccccc2)cc1F (configuration not stated)	Anthrax LT inh 16µM
CCN(CC)CCCCn1c(-c2ccccc2)nc2c(Nc3ccccc3)nc(C)nc21	Anthrax LT inh 16µM (no result: Prx2 Sm inh)
Nc1nc(Cl)nc2c1ncn2[C@@H]1O[C@@H](CO)[C@@H](O)[C@H]1O	Anthrax LT inh inconclusive
Cc1cc(C)cc(N(CC(=O)N2CCn3c2nc2ccccc23)S(=O)(=O)c2c(C)noc2C)c1	AmpC inh no det 4µM[single pt active], Anthrax LT inh inconclusive
CCOc1ccc(C2CC(c3ccc(F)cc3)n3ncnc3N2)cc1 (configuration not stated)	AmpC inh no det 4µM[single pt active]
Cc1ccc(-c2csc(NC(=O)c3cccc(S(=O)(=O)N4CCN(C)CC4)c3)n2)cc1	none
CCOC(=O)Nc1ccc2c(c1)N(C(=O)OCCN(C)C)c1ccccc1CC2	AmpC inh no det 3.98µM[single pt active]
Nc1nc(N)c2nc(CNc3ccc(C(=O)N[C@H](CCC(=O)O)C(=O)O)cc3)cnc2n1	Anthrax LT inh inconclusive
COc1cccc(C2CC(c3ccccc3)Nc3ncnn32)c1 (configuration not stated)	none
CN1CC=C(c2c[nH]c3ccccc23)CC1	AmpC inh no det 4µM[single pt active]
O=c1cc(O)cc(/C=C\c2ccc(O)c(O)c2)o1	AmpC inh no det 6.3µM
CC1CCCN(c2nc3c(c(=O)[nH]c(=O)n3C)n2CCCc2ccccc2)C1 (configuration not stated)	AmpC inh no det 16µM[single pt active], Anthrax LT inh inconclusive
O=C(O)c1cc(Cl)cc(Cl)c1	none (no result: Prx2 Sm inh)
CC(C)Cc1cc(C(=O)NCCN2CCOCC2)no1	AmpC inh no det 3.98µM[single pt active]
